JMJD2A Tudor inh = qHTS Assay for Inhibitors of JMJD2A-Tudor Domain; Lysine-specific demethylase 4A (Homo sapiens), O75164; AlphaScreen JMJD2A-Tudor / H3K4me3 peptide binding; Potency, µM (titrated, usually from 114 µM), actives largely listed as inhibitors; 390,000 compounds, 4.4% hits; AID 504339, 2011; also: nearly all actives have a fitted effect of over 50% in size
Target sequence (O75164 whole entry, looked up, the tested form may be a part): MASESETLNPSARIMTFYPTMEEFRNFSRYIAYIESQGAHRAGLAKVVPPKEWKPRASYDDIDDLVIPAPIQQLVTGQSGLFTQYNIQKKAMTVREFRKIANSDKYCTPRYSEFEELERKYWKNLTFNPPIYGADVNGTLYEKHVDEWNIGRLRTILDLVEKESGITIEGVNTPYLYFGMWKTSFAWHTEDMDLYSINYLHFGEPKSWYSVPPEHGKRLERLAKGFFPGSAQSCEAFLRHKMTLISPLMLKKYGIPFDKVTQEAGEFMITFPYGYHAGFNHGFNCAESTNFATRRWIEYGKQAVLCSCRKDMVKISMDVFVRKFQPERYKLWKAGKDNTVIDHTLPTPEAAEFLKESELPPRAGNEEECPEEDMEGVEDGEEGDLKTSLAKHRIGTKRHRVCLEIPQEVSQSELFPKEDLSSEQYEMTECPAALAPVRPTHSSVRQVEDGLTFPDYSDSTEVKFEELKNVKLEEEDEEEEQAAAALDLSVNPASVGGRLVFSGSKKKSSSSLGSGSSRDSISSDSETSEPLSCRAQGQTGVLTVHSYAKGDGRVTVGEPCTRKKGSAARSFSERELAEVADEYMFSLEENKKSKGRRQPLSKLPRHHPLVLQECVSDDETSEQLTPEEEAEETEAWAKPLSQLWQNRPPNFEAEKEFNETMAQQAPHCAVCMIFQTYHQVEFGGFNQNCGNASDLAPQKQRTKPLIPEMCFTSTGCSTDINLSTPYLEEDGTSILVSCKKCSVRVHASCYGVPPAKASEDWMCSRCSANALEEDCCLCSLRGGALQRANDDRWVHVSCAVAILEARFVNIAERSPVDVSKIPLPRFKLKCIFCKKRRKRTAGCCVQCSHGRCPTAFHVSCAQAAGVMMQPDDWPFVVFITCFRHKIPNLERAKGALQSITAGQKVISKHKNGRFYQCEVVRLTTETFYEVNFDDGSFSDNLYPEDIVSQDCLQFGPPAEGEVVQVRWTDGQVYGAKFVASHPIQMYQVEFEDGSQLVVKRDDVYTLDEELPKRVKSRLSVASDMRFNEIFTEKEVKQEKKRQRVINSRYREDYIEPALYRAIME
G9a inh = qHTS Assay for Inhibitors of Histone Lysine Methyltransferase G9a. Potency, µM (titrated, usually from 102 µM), most hits filed as inhibitors. G9a H3K9 monomethylation, AlphaScreen, 2 h. 350,000 compounds, 8.8% hits. Histone-lysine N-methyltransferase EHMT2 (Homo sapiens), Q96KQ7; also: nearly all actives have a fitted effect of over 75% in size
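Methyltransferase reactions run at room temperature for 2 h (20 nM enzyme, 500 nM biotin-H3K9 peptide, 20 uM SAM) after a 15 min compound preincubation; product detected by AlphaScreen beads and anti-H3K9me1 antibody.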
Six1-Eya2 blk = qHTS Assay for Inhibitors of the Six1/Eya2 Interaction; activity change, % (concentration not given with the values); AID 651725, 2012; 360,000 compounds, 0.56% hits; Homeobox protein SIX1 (Homo sapiens) + Protein phosphatase EYA2 (Homo sapiens), …; AlphaScreen GST-Six1/His-Eya2 binding, biochemical; stronger effect = lower value; in the data active = activity change below about -65%; inconclusive = mostly about -30% to -63%
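Homogeneous AlphaScreen proximity assay pairing GST-Six1 with His-tagged Eya2 (added as 5X mix: 250 nM and 500 nM) in 50 mM Tris pH 8.0, 300 mM NaCl, 1 mM TCEP. Glutathione donor and nickel acceptor beads; 1 h, 37 °C, dark.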
CtBP-E1A inh = qHTS Assay for Inhibitors of the CtBP/E1A Interaction; CtBP / adenovirus E1A interaction (AlphaScreen); AlphaScreen GST-E1A/His-CtBP binding, 1536-well; stronger effect = lower value; activity change, % (test concentration not listed); 340,000 compounds, 0.49% hits; in the data active = activity change below about -65%; inconclusive = mostly about -30% to -63%
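Steps: dispense buffer (Tris pH 8.0, NaCl 300 mM, TCEP 1 mM, BSA, Tween 20); add 5X protein mix (GST-E1A, His-CtBP, 125 nM each); pin 23 nL compound; 2 h at 37 °C, dark; add 5X beads (50 ug/mL); 1 h; read.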
HP1b chromo inh = HTS for Inhibitors of HP1-beta Chromodomain Interactions with Methylated Histone Tails; 390,000 compounds, 0.56% hits; AlphaScreen HP1-beta / biotin-H3K9me3 peptide binding; AID 540317, 2011; Potency, µM (titrated, usually from 114 µM), usual class: inhibitors; also: nearly all actives have a fitted effect of over 70% in size
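AlphaScreen: HP1-beta (50 nM) preformed 30 min with biotin-H3(1-18)K9me3 peptide (50 nM) in PBS pH 7.4, 0.01% Tween-20. Compound added for 30 min at RT, then streptavidin donor/nickel chelate acceptor beads (10 ug/mL) for 30 min.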
BAZ2B block = qHTS Assay for Inhibitors of BAZ2B; AlphaScreen BAZ2B-H3K14Ac peptide displacement; Potency, µM (titrated, usually from 114 µM), hits mostly inhibitors; 360,000 compounds, 4.4% hits; also: nearly all actives have a fitted effect of over 60% in size
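AlphaScreen displacement of biotin-H3(5-23)K14Ac peptide (50 nM final) from BAZ2B (50 nM final) in PBS pH 7.4, 0.01% Tween-20; complex preformed 30 min RT, then compounds (top 110 uM) 30 min RT, beads 20 min dark.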
Large screens that a line does not name were inactive. A selection: hits, their analogues and other compounds. The true share with any hit is near 10%. Unless noted, calls follow the shape of the dose curve; as a rule, active = well fitted inhibition curve with a large enough effect; inconclusive = small, poorly fitted or top-dose-only effect; inactive = no such curve, though single readings can be large or run the other way.

Cc1ccc(NC(=O)C2=CN3CCS(=O)(=O)N=C3C=C2)cc1	none (no result: G9a inh, BAZ2B block)
O=C(Nc1ccc2c(c1)OCO2)c1ccccn1	JMJD2A Tudor inh 4.5µM, G9a inh 1.6µM, HP1b chromo inh inconclusive, BAZ2B block inconclusive
Cc1ccc(/C=C/C(=O)NCc2cccs2)o1	JMJD2A Tudor inh inconclusive, G9a inh 13µM, HP1b chromo inh inconclusive, BAZ2B block inconclusive
Nc1c(-c2nc(-c3cccs3)no2)nnn1-c1cccc(Cl)c1	none (no result: Six1-Eya2 blk, CtBP-E1A inh)
Cc1ccccc1NC(=O)c1cc(N)ccc1N1CCCCC1	JMJD2A Tudor inh inconclusive, G9a inh 32µM, BAZ2B block inconclusive
CCCN(CCC(=O)Nc1cc(OC)cc(OC)c1)CC1CC1	G9a inh 45µM, BAZ2B block inconclusive
Cc1ccc(CNC(=O)CCCN2C(=O)COc3ccc(C)cc32)cc1	none (no result: Six1-Eya2 blk, CtBP-E1A inh)
CCCCCOP(=O)(OCCCCC)C1(NS(=O)(=O)c2ccccc2)C=CC(=O)c2ccccc21 (centres undefined)	G9a inh 8.9µM, HP1b chromo inh inconclusive
COc1cc(/C=C(\C#N)C(=O)Nc2cccc(C(=O)O)c2)ccc1OCc1ccc(F)cc1	G9a inh inconclusive, CtBP-E1A inh -70
COc1cc(OC)c(OC)cc1/C=N/n1c(COc2ccccc2)n[nH]c1=S	JMJD2A Tudor inh 17.8µM, G9a inh inconclusive, HP1b chromo inh inconclusive
Cc1nn(-c2ccccc2)c(N)c1N=Nc1ccccc1	JMJD2A Tudor inh 56µM, G9a inh 45µM, HP1b chromo inh inconclusive, BAZ2B block 32µM
O=C1CC(c2ccco2)Sc2ccccc2N1 (centres undefined)	G9a inh 40µM
COc1ccc(N2CCN(CC(O)COc3ccc4c(c3)CCC4)CC2)cc1 (centres undefined)	JMJD2A Tudor inh 56µM, G9a inh inconclusive, Six1-Eya2 blk inconclusive, CtBP-E1A inh inconclusive, HP1b chromo inh inconclusive, BAZ2B block 35µM
Cc1cc(C)c(C(=O)N2CCCC(Nc3ccc(C)c(C)c3)C2)o1 (centres undefined)	JMJD2A Tudor inh inconclusive, BAZ2B block inconclusive
CC(=O)c1ccc(OCCCC(=O)NNC(=O)c2ccccn2)cc1	G9a inh inconclusive, Six1-Eya2 blk inconclusive, CtBP-E1A inh -70
Cc1ccc(C)n1-c1cccc(S(=O)(=O)N2CCOCC2)c1	none
Cc1ccc(-n2nc(C)c3c(C(=O)NCc4ccc(F)cc4)cc(C)nc32)cc1	none (no result: Six1-Eya2 blk, CtBP-E1A inh)
CC(C)(C)NC(=O)C(c1ccncc1)N(Cc1cccs1)C(=O)Cn1nnc(-c2ccc(F)cc2)n1 (centres undefined)	none
O=C(Nc1ccc(Br)cc1)c1cccc(S(=O)(=O)N2CCc3ccccc32)c1	none (no result: Six1-Eya2 blk, CtBP-E1A inh)
COc1ccc(NS(=O)(=O)NC(=O)c2c(C)n(C)c3ccccc23)cc1	G9a inh 40µM
CCN(CC)C(=O)c1sc2c(c1C)c(=O)n(-c1ccc(OC)cc1OC)c(=O)n2CC(=O)c1ccc(Cl)cc1	none (no result: Six1-Eya2 blk, CtBP-E1A inh)
CC12CCCC(=O)C1CCC(=Cc1ccco1)C2=O (centres undefined)	none (no result: JMJD2A Tudor inh, G9a inh, HP1b chromo inh, BAZ2B block)
O=C(CC1C(=O)NCCN1Cc1ccccc1C(F)(F)F)NC1CCCCC1 (centres undefined)	G9a inh 39.8µM
Cc1cccc(N2CCN(C(=O)C3CCN(c4nnc(-n5cccc5)s4)CC3)CC2C)c1 (centres undefined)	JMJD2A Tudor inh inconclusive, G9a inh 50µM, BAZ2B block inconclusive
CCOC(=O)Cn1c(S(=O)(=O)Cc2ccccc2)nc2ccccc21	G9a inh 39.8µM
COc1ccc(CCNC(=O)c2c(Nc3ccccc3C)sc(C(=O)c3ccccc3)c2N)cc1OC	JMJD2A Tudor inh inconclusive, G9a inh 8.9µM, BAZ2B block inconclusive (no result: Six1-Eya2 blk, CtBP-E1A inh)
O=C(c1ccc(NS(=O)(=O)c2ccccc2)cc1)N1CCN(Cc2ccc3c(c2)OCO3)CC1	G9a inh 50µM
Cc1ccc(OCC(=O)OCc2cc(=O)n3nc(C4CCCCC4)sc3n2)cc1C	none (no result: Six1-Eya2 blk, CtBP-E1A inh)
Cc1ccc(-n2c(=O)c3c(cnn3C)n(Cc3ccc(Cl)cc3)c2=O)cc1	none (no result: Six1-Eya2 blk, CtBP-E1A inh)
COCCCNS(=O)(=O)c1cc(-c2onc(C)c2C)ccc1OC	none (no result: Six1-Eya2 blk, CtBP-E1A inh)
COc1ccc(NC(=O)c2ccc3c(SCC(=O)O)c4c(nc3c2)CCCC4)c(OC)c1	JMJD2A Tudor inh inconclusive, G9a inh 50µM, BAZ2B block inconclusive
CCC1C(=O)CC(c2ccco2)NC1c1ccco1 (centres undefined)	none
CN(C)CCCN(C(=O)c1ccc(S(=O)(=O)N2CCc3ccccc32)cc1)c1nc2c(Cl)cccc2s1	JMJD2A Tudor inh inconclusive, G9a inh 40µM, Six1-Eya2 blk inconclusive, CtBP-E1A inh inconclusive, BAZ2B block inconclusive
C=CCn1c(SCC(=O)Nc2cc(NC(C)=O)ccc2OC)nnc1-c1ccccn1	JMJD2A Tudor inh inconclusive, BAZ2B block 79µM
N=C(N)SCc1ncccc1O	JMJD2A Tudor inh inconclusive, G9a inh 18µM, BAZ2B block inconclusive
CCOc1ccc(Nc2nc(-c3sc(N)nc3C)cs2)cc1	JMJD2A Tudor inh 50µM, G9a inh 35µM, HP1b chromo inh inconclusive, BAZ2B block 45µM
